The values below come from PubChem BioAssay AID588342 (National Center for Advancing Translational Sciences (NCATS), 2011).

Structures are written as SMILES. Among all 360,000 compounds or so, about 25,000 (6.9%) were called active. Entries that show only a call come without a potency. Another 9% or so got no clear call; they are omitted. This is one part of a sample in which actives are shown more often than they occur. Calls follow the shape of the dose curve; as a rule, active = well fitted inhibition curve with a large enough effect; inconclusive = small, poorly fitted or top-dose-only effect; inactive = flat fitted curve, though single readings scatter.
Potency is read from the fitted curve at half-maximal effect.

Chain of Luciferin 4-monooxygenase (Photinus pyralis) (P08659 whole entry, looked up): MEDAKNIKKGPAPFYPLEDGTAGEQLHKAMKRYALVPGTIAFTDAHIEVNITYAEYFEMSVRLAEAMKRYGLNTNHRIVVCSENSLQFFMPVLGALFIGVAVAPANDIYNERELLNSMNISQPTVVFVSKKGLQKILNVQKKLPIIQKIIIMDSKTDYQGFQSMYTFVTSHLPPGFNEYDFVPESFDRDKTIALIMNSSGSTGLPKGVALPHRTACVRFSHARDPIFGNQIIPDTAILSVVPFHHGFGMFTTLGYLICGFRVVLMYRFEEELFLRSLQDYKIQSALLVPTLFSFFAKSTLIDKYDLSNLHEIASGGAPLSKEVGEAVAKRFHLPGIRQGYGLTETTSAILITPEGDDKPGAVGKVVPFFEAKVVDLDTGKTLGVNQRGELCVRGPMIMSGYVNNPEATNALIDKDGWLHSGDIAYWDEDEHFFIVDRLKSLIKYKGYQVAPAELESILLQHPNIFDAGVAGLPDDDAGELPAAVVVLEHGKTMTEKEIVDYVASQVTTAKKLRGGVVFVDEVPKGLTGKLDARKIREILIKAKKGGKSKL

The assay addresses Luciferin 4-monooxygenase (Photinus pyralis) (UniProt P08659). Kind of assay: qHTS profiling assay for firefly luciferase inhibitor/activator using purifed enzyme and Km concentrations of substrates (counterscreen for miR-21 project). Also: nearly all actives have a fitted effect of over 55% in size. The settings on record: purified FLuc, luminescence inhibition; series mostly up to 57.5 µM. The gist of the method: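 Purified P. pyralis luciferase (10nM final) with 10uM D-luciferin and 10uM ATP (Km levels) in 50mM Tris acetate pH 7.5, 10mM Mg acetate, 0.01% Tween-20, 0.05% BSA; qHTS 6-point titration, ~60 µM downward; luminescence read.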
In general terms: In qHTS, concentration-response curves come from the screen itself.
On to `Cc1ccc(-n2ncc3c(N4CCC(C(N)=O)CC4)ncnc32)cc1`, for which the Potency is 12 µM (active).

For `COc1ccc(Cl)cc1NC(=O)CN(C)C(=O)CNC(=O)C12CC3CC(CC(C3)C1)C2`, the Potency entry is “inactive”.

Regarding `Cc1cc(N(C)C)cc(C)[n+]1[O-]`, the Potency entry is “inactive”.

In the case of `N/C(=N\OC(=O)CC1CCCCC1)c1ccccc1`, the Potency was 2.13 µM (active).

Take `O=c1cc(CSc2ncn[nH]2)[nH]c2ccc(F)cc12`: the Potency result was “inactive”.

Consider `CN(CC(=O)Nc1cccc(F)c1)CC(=O)Nc1cccc([N+](=O)[O-])c1`, for which the Potency result is “inactive”.

Turning to `CCOC(=O)N1CCN(C(=O)COc2ccc3oc4c(c3c2)CCCC4)CC1`, the Potency entry is “inactive”.

`O=C(Nc1ccccc1C(=O)NCC1CCCO1)c1ccccc1F` (stereo not drawn): the Potency entry is “inactive”.

Turning to `Cc1cccc(NC(=O)/C=C/c2ccc3c(c2)OCO3)n1`, the Potency is 0.849 µM (active).

In the case of `COc1cc(OC)c(OC)cc1/C=C/c1nc2ccccc2c(=O)n1-c1ccc(Br)c(C)c1`, the Potency result is “inactive”.

`O=C(CCS(=O)(=O)c1ccccc1)Nc1nc2c(s1)CCCC2`: the Potency result was “inactive”.

As for `O=C(/C=C/c1cccs1)NCc1cccnc1`, the Potency result is “inactive”.

For the molecule `Cc1cccc(NC(=O)Cn2cc(S(=O)(=O)Cc3ccccc3Cl)c3ccccc32)c1`, the Potency result is “inactive”.

As to `CCOC(=O)c1cc(-c2ccccc2)n(-c2cccc(C(=O)Nc3cc(OC)cc(OC)c3)c2)c1C`, the Potency result was “inactive”.

Regarding `COc1ccc(OCc2cc(C(=O)N3CCCC3)no2)c2ccccc12`, the Potency was 9.53 µM (active).

As to `Cc1ccc(NC(=O)CC2S/C(=N/N=C3\CCCc4ccccc43)NC2=O)cc1` (stereo not drawn), the Potency result is “inactive”.

Regarding `COc1ccccc1N1CCN(C2C(=O)c3ccccc3N2C(C)=O)CC1` (stereo not drawn), the Potency entry was “inactive”.

On to `COc1ccccc1CNC(=O)CCCN1C(=O)NC2(CCCC2)C1=O`, for which the Potency entry is “inactive”.

`CCOc1ccccc1NC(=O)C1=C(C)Nc2ncnn2C1c1ccc(NC(C)=O)cc1` (stereo not drawn): the Potency entry is “inactive”.

With `COc1ccc(-c2cc(-c3nc(-c4cc(OC)c(OC)c(OC)c4)no3)[nH]n2)c(OC)c1`, the Potency entry was “inactive”.

With `Cc1ccc(NC(=O)CSc2nc3c([nH]c4ccccc43)c(=O)n2-c2ccccc2)c(C)c1`, the Potency entry was “inactive”.

With `COc1ccc(CCNC(=O)CCc2c(C)nc3c(c(C)nn3-c3ccc(C)c(C)c3)c2C)c(OC)c1OC`, the Potency result is “inactive”.

On to `COc1cc(OC)cc(C(=O)Nc2ccc(S(=O)(=O)Nc3cc(C)on3)cc2)c1`, for which the Potency result is “inactive”.

In the case of `CCN(CC)c1ccc(C(=O)OCC(=O)c2ccco2)cc1`, the Potency is 15.1 µM (active).

For the molecule `CCC1CN(S(=O)(=O)c2cc(-c3cc(C)no3)ccc2C)c2cc(C)ccc2O1` (stereo not drawn), the Potency result is “inactive”.

As to `O=C(CNC(=O)c1cccnc1)N/N=C/c1cccnc1`, the Potency entry is “inactive”.

Regarding `COc1cc(Br)cc2cc(S(=O)(=O)c3ccccc3)c(=O)oc12`, the Potency result was “inactive”.

Regarding `CC(C)Nc1nnc(SC(C)C(=O)N(C)C2CCCCC2)s1` (stereo not drawn), the Potency entry was “inactive”.

As for `COc1cccc(N(CC(=O)NC2CCCC2)C(=O)Cn2nnc(-c3ccc(C)o3)n2)c1`, the Potency result is “inactive”.

As for `Cc1oc2c(c1C(=O)Nc1ccc(F)c(F)c1)C1=NCCN1C=N2`, the Potency result is “inactive”.

For `CCOc1ccc(-c2n[nH]c3c2C(c2ccccc2OC)N(c2ccc(Br)cc2)C3=O)cc1` (stereo not drawn), the Potency result was “inactive”.

For `COc1cccc2cc(C(=O)NCc3ccc(C)cc3)c(=N)oc12`, the Potency is 5.36 µM (active).

Take `Cc1ccccc1CSc1nc2c([nH]c3ccccc32)c(=O)n1C`: the Potency result is “inactive”.

For `O=C(CCNC(=O)c1ccc(Br)cc1)Nc1cccc(S(=O)(=O)N2CCCCC2)c1`, the Potency result was “inactive”.

`Cn1c(SCc2nc3ccccc3s2)nnc1-c1ccc2c(c1)OCO2`: the Potency result is “inactive”.

For `Cc1ccc2nc(/C(C#N)=C/c3ccccc3F)[nH]c2c1`, the Potency was 8.49 µM (active).

For the molecule `COc1ccc(-c2nc3n(c2Br)CCC3)cc1`, the Potency was 7.57 µM (active).

For the molecule `CCOc1cc(/C=C2\SC(N3CCCCC3)=NC2=O)ccc1O`, the Potency was 10.7 µM (active).

For the molecule `CC1CCN(S(=O)(=O)c2ccc3c(c2)N(CC(=O)NCc2ccccc2Cl)C(=O)CO3)CC1`, the Potency entry was “inactive”.

Take `CCN1CCN(Cc2c(O)ccc3oc(C)c(C(=O)Nc4ccc(C)cc4C)c23)CC1`: the Potency result was “inactive”.

As for `CC(C)(C)c1ccc(C(=O)N2CCC(c3nc(-c4ccc(S(=O)(=O)N5CCCC5)cc4)no3)CC2)cc1`, the Potency entry was “inactive”.

Consider `CCN(CC)S(=O)(=O)c1ccc(NC(=O)CN(c2cccc(F)c2)S(C)(=O)=O)cc1`, for which the Potency result was “inactive”.

Regarding `Cc1ccsc1/C=N/Nc1ccc(Cl)nn1`, the Potency result was “inactive”.

For `COC(=O)c1cc2occc2n1Cc1nc(-c2ccc(C)cc2)oc1C`, the Potency result is “inactive”.

As to `CSCCC(NC(=O)c1ccco1)C(=O)NCCc1ccc(F)cc1` (stereo not drawn), the Potency result is “inactive”.

With `CCOc1ccccc1NC(=O)Cc1cccs1`, the Potency result was “inactive”.

As for `Cn1c(CNc2nc(-c3ccccc3)cs2)nnc1SCC(=O)c1ccccc1`, the Potency result was “inactive”.

In the case of `CC1=CC(C)(C)N(C(=O)CSc2nnc(-c3ccccc3)o2)c2ccc(C)cc21`, the Potency entry is “inactive”.

In the case of `COc1cccc(C(=O)OCC(=O)c2[nH]c(C)c(C(C)=O)c2C)c1`, the Potency result was “inactive”.

Take `CCc1cccc(-n2nnc(-c3nsc(NC(=O)c4ccc(C)cc4)n3)c2C)c1`: the Potency entry was “inactive”.

As to `O=C(NCc1ccc(Cl)cc1)c1ccc2c(c1)nnn2C1CCCC1`, the Potency result is “inactive”.

With `Cc1nc(-c2ccc(Cl)cc2)sc1C1(C)CC(c2ccccc2F)=NO1` (stereo not drawn), the Potency is 19 µM (active).

For `COc1ccc(/C=C/C(=O)c2ccc(NS(=O)(=O)c3ccc(C)cc3)cc2)cc1O`, the Potency is 6.01 µM (active).

For `FC(F)(F)c1cc(Nc2nc3ccccc3c3nncn23)ccc1Cl`, the Potency entry is “inactive”.

Take `Cc1ccccc1Nc1nc(-c2cccnc2)cs1`: the Potency was 6.01 µM (active).

On to `CSc1nnc2ccc(-c3ccc(C)cc3)nn12`, for which the Potency result is “inactive”.

Take `O=C(N/N=C/c1ccc([N+](=O)[O-])o1)c1cn(-c2ccccc2)nc1-c1ccc(F)cc1`: the Potency result is “inactive”.

Turning to `CC(=O)N/N=C/c1cc2c(cc1[N+](=O)[O-])OCO2`, the Potency entry was “inactive”.

For `CC(=O)c1c(C)oc2ccc(NS(=O)(=O)c3ccc(C(=O)O)cc3)cc12`, the Potency result was “inactive”.

In the case of `CCOC(=O)c1c(N)c(C#N)nn1-c1ccccc1C(=O)OC`, the Potency result was “inactive”.

Take `O=c1c2ccccc2ncn1CCCCOc1ccccc1F`: the Potency entry is “inactive”.

Consider `Cc1ccc(NC(=O)COc2ccc(/C=N\NC(=O)c3cccnc3)cc2)cc1C`, for which the Potency entry is “inactive”.

As to `O=C1N=C(N2CCc3ccccc3C2)S/C1=C\c1ccc(O)cc1`, the Potency was 16.9 µM (active).

Regarding `Cc1ccc2cc(C#N)c(SCC(=O)NCC3CCCO3)nc2c1C` (stereo not drawn), the Potency entry is “inactive”.

For the molecule `O=C1c2ccccc2C(=O)N1CCOc1ccc(F)cc1`, the Potency is 13.5 µM (active).

On to `Cc1cnc(C(=O)OCC(=O)N2CCc3ccccc32)cn1`, for which the Potency result is “inactive”.

On to `COc1cc(NC(=O)CN2CCN(S(=O)(=O)c3ccc(Br)cc3)CC2)cc(OC)c1`, for which the Potency result is “inactive”.

Take `Oc1ccccc1-c1cc(-c2ccc(Cl)cc2)n[nH]1`: the Potency was 0.953 µM (active).

In the case of `COc1ccc(S(=O)(=O)NCC2CCCN(C(=O)c3occc3C)C2)cc1` (stereo not drawn), the Potency result is “inactive”.

With `Cc1ccc(/C=N/NC(=O)C(NC(=O)c2ccccc2)c2n[nH]c(=O)c3ccccc23)cc1` (stereo not drawn), the Potency is 19 µM (active).

As for `Cc1ccc(NC(=O)CCC(=O)c2ccc(Br)cc2)cc1`, the Potency entry is “inactive”.

With `Cc1cccc(NC(=S)Nc2ccc(Cl)c(Cl)c2)c1`, the Potency entry is “inactive”.

Take `CCc1ccc2ncc3c(-c4ccc(C)cc4)nn(CC(=O)NCc4ccccc4)c3c2c1`: the Potency entry is “inactive”.

Regarding `CCOC(=O)CCc1c(C)c2ccc(OCc3nn[nH]n3)c(C)c2oc1=O`, the Potency was 15.1 µM (active).

As to `CCOc1ccc(CNCc2c(C(=O)O)c(C)n(Cc3cccc(OC)c3)c2C)cc1OC`, the Potency entry was “inactive”.

On to `COCCn1cnnc1SCC(=O)Nc1cccc(S(=O)(=O)N2CCCCC2)c1`, for which the Potency entry was “inactive”.

On to `COc1cccc(-n2c(=O)c3c(C)c(C(=O)N(C)C)sc3n(Cc3cccc(C)c3)c2=O)c1`, for which the Potency result is “inactive”.

Consider `CCN(CC)S(=O)(=O)c1ccc(Cl)c(C(=O)NCCN2CCOCC2)c1`, for which the Potency entry is “inactive”.

Turning to `CN(C(=O)CCn1c(=S)oc2ccccc21)C1CCCCC1`, the Potency entry was “inactive”.

With `Cn1c(=O)c2c(ncn2CC(=O)Nc2cccc(C(F)(F)F)c2)n(C)c1=O`, the Potency result was “inactive”.

For the molecule `CCCCOc1ccc(NC(=O)c2cc3c(n(-c4ccc(Cl)cc4)c2=O)CCCC3=O)cc1`, the Potency result is “inactive”.

On to `COc1cccc(C(=O)N2CCC(n3nccc3NC(=O)C3CCOC3)CC2)c1` (stereo not drawn), for which the Potency result was “inactive”.

On to `COc1ccccc1CN1CCC(CNC(=O)c2cnn(-c3cccc(Cl)c3)c2C2CCN(C(=O)OC(C)(C)C)CC2)CC1`, for which the Potency entry is “inactive”.

Consider `CCOC(=O)c1c(C)oc2nc(C)nc(N3CCN(c4ccc(OC)cc4)CC3)c12`, for which the Potency result was “inactive”.

`O=C(Nn1c(SCc2ccc([N+](=O)[O-])cc2)nc2ccccc2c1=O)c1ccc(F)cc1`: the Potency was 16.9 µM (active).

In the case of `O=C(Nc1ccccc1)c1ccc(NC(=O)c2cccs2)cc1`, the Potency entry is “inactive”.

On to `O=C(CN1CCCCCC1)Nc1ccc(Cl)cc1F`, for which the Potency result was “inactive”.

With `Cc1ccc(C(=O)Nc2cc3c(cc2N2CCCC2)n(C)c(=O)c(=O)n3C)cc1`, the Potency entry is “inactive”.

Turning to `Cc1ccc2c(c1)N(C(=O)CCC(=O)N1CCc3ccccc3C1)CCO2`, the Potency result is “inactive”.

With `O=C(Nc1ccc(S(=O)(=O)Nc2nccs2)cc1)c1cc(-c2ccncc2)nc2ccccc12`, the Potency result was “inactive”.

For the molecule `COc1ccccc1N1CC(C(=O)Nc2nnc(SCC(=O)NCC3CCCO3)s2)CC1=O` (stereo not drawn), the Potency result is “inactive”.

For the molecule `CCNS(=O)(=O)c1ccc(NC(=O)CSc2nc(-c3ccco3)cc(C(F)(F)F)n2)cc1`, the Potency entry is “inactive”.

As to `CCCSc1nc2[nH]ncc2c(=O)[nH]1`, the Potency entry was “inactive”.

For the molecule `O=C(c1ccc(F)cc1)N1CCCC(c2nc(-c3cccs3)no2)C1` (stereo not drawn), the Potency entry was “inactive”.

In the case of `Cc1n[nH]c(=O)n1-c1ccc(C(C)C)cc1`, the Potency result was “inactive”.

`Cc1ccccc1NC(=O)Cn1cc(C(=O)c2cccs2)c2ccccc21`: the Potency result is “inactive”.

With `COC(=O)c1ccc(C2C3=C(Nc4nnnn42)c2ccccc2OC3)cc1` (stereo not drawn), the Potency was 6.01 µM (active).

Take `Cc1ccc(S(=O)(=O)N(C)C)cc1NC(=O)c1ccc(-n2cncn2)c([N+](=O)[O-])c1`: the Potency entry is “inactive”.

For `O=C(COC(=O)CNC(=O)c1ccccc1F)NCC(F)(F)F`, the Potency result is “inactive”.

In the case of `CCCC(=O)Nc1ccc(NC(=O)c2sc3ccccc3c2Cl)cc1`, the Potency entry was “inactive”.

As for `Cc1ccc(S(=O)(=O)c2c(Nc3cccc(Cl)c3)sc(C(=O)c3ccc4c(c3)OCO4)c2N)cc1`, the Potency result is “inactive”.

On to `COc1ccc(/C=N/Nc2nc(-c3ccc(C)cc3)c(C#N)c(=O)[nH]2)cc1`, for which the Potency result is “inactive”.

Regarding `CCN(CC)C(=O)CSC1c2ccccc2C(=O)N1c1ccccc1` (stereo not drawn), the Potency entry is “inactive”.

As for `CCc1ccccc1OCC(=O)Nc1ccc2c(c1)OCCO2`, the Potency was 10.7 µM (active).

In the case of `CCCN1C(=O)C(Cc2nc3ccccc3c(=O)n2-c2ccccc2)c2cc(C)ccc21` (stereo not drawn), the Potency entry is “inactive”.

`CC1CN(C(=O)N2CCC(C(=O)NCc3ccco3)CC2)c2cc(Cl)ccc2O1` (stereo not drawn): the Potency result is “inactive”.

In the case of `O=C(N/N=C/c1c(Cl)[nH]c2ccccc12)c1sc2ccccc2c1Cl`, the Potency is 19 µM (active).

For `COc1ccc(Cn2c(C(=O)O)c(CNCCc3cccs3)c3ccc(OC)cc32)cc1`, the Potency entry is “inactive”.
